Measurements from the supplement of paper PMC10941209.
Values without a mark were called inactive.

The compounds below were run on Toxoplasma gondii RH 2F1 tachyzoites (intracellular in HFF) (assay: parasite survival relative to DMSO control; higher = less antiparasitic activity, active = 20 or less). Details: 1 µM; 72 h.
In short: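 Intracellular Toxoplasma gondii RH-2F1 tachyzoites, which express β-galactosidase, were grown in HFF cells (5 × 10^3 cells/well, 96-well plates) infected with 5 × 10^3 parasites in D2 medium for 3 h, then treated with compound at 1 μM for 72 h at 37°C in 5% CO2. Cells were lysed for 15 min, then CPRG was added and absorbance read at 570 nm after 30 min. Survival is the signal as a percentage of DMSO-treated infected controls, from 2 or more biological replicates.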
For `CONC(=N)c1ccc(-c2ccc(-c3ccc(C(=N)NOC)cc3)o2)cc1`, the parasite survival was 49.7%.
In the case of `Cc1cc(-c2ccccc2)c(C(=O)C(=O)Nc2ccc(N3CCN(c4ncc(F)cn4)CC3)cc2)n1C`, the parasite survival is reported as 9.71% (active).
`O=C(N[C@H](CCS)C(=O)N[C@H](Cc1ccccc1)C(=O)O)c1cc2ccccc2[nH]1` was tested, and the parasite survival was 45.8%.
With `CC(=O)N[C@H](C)C(=O)N[C@H](Cc1ccccc1)C(=O)O` the parasite survival was 61.2%.
`O=C(NCCN1CCCCC1)c1cccc(C(F)(F)F)c1` showed a parasite survival of 67.5%.
Work on `CCOC(=O)/C=C/[C@H](C[C@@H]1CCNC1=O)NC(=O)[C@H](CC)n1cccc(NC(=O)c2cc(C)on2)c1=O` yielded a parasite survival of 63.3%.
In the case of `Clc1cc(Cl)c2c(c1)CCc1ccccc1C2n1ccnc1` (centres undefined), the parasite survival is reported as 7.97% (active).
`CC(=N)N1CC[C@H](SC2=C(C(=O)O)N3C(=O)[C@@H]([C@@H](C)O)[C@H]3C2)C1` gave a parasite survival of 53.7%.
For `COc1ccc(C[C@@H](C)[C@@H](C)Cc2ccc(OC)c(OC)c2)cc1OC`, the parasite survival was 77.7%.
Compound `FC(F)(F)c1cc(C(F)(F)F)c2ccc3nc(-c4nnco4)cn3c2n1` has a parasite survival of 77.8%.
`CC1(C)[C@H](C(=O)O)N2C(=O)C[C@H]2S1(=O)=O` showed a parasite survival of 35.7%.
Work on `COc1ccccc1CN[C@H]1C2CCN(CC2)[C@H]1C(c1ccccc1)c1ccccc1` yielded a parasite survival of 37.5%.
Work on `C/C(=N\NC(=O)C1CC1c1ccccc1)c1ccc(NC(=O)c2ccco2)cc1` (centres undefined) yielded a parasite survival of 47.3%.
Work on `O=S(=O)(Nc1ccc(O)cc1)c1cccc2cccnc12` yielded a parasite survival of 64.4%.
In the case of `O=C(O)c1sccc1S(=O)(=O)n1ccc2cc(Br)ccc21`, the parasite survival is reported as 66.8%.
In the case of `COc1cc(NS(=O)(=O)c2ccc(C)cc2)c2ncccc2c1`, the parasite survival is reported as 2.97% (active).
With `CC(C)(C)c1ccc(C(Cn2cccc(C(F)(F)F)c2=O)NC2Cc3ccccc3C2)cc1` (centres undefined) the parasite survival was 51.5%.
Compound `CC1(C)Cc2c(C#N)c(SCCc3ccccc3)nc(N3CCOCC3)c2CO1` has a parasite survival of 39.6%.
`CC(=O)Oc1ccccc1C(=O)Nc1ncc([N+](=O)[O-])s1` was tested, and the parasite survival was 75.8%.
`CC(C)Cn1c(=O)n(C)c(=O)c2c(-c3cncn3C)n(Cc3cccc4ccccc34)nc21` gave a parasite survival of 68.5%.
For `Nc1nnnn1CCOc1c2[nH]c3ccc(Cl)cc3c2cc2c1[nH]c1ccc(Cl)cc12`, the parasite survival was 28.5%.
In the case of `CSC[C@H]1CN(Cc2c[nH]c3c(N)ncnc23)C[C@@H]1O`, the parasite survival is reported as 45.9%.
For `O=[N+]([O-])c1cn(Cc2nc(O)nc(O)c2Br)cn1`, the parasite survival was 58.1%.
With `CCCCSc1nc(N)c2[nH]c(=O)c(=O)n(Cc3ccccc3)c2n1` the parasite survival was 26.1%.
